According to PubChem BioAssay (Tox21):
Results filed as inconclusive are left out. Unmarked numbers belong to inactive results. Active and inactive are the calls of the source. Calls follow the shape of the full dose curve.

biological target: Thyrotropin receptor (Homo sapiens) (UniProt P16473); test: qHTS assay to identify small molecule antagonists of the thyroid stimulating hormone receptor (TSHR) signaling pathway (AID 1259385); details: TSHR-HEK293 cAMP HTRF, TSH-stimulated antagonist mode; series mostly up to 92.4 µM; also: nearly all actives have a fitted effect of over 20% in size
Sequence (P16473 whole entry, looked up): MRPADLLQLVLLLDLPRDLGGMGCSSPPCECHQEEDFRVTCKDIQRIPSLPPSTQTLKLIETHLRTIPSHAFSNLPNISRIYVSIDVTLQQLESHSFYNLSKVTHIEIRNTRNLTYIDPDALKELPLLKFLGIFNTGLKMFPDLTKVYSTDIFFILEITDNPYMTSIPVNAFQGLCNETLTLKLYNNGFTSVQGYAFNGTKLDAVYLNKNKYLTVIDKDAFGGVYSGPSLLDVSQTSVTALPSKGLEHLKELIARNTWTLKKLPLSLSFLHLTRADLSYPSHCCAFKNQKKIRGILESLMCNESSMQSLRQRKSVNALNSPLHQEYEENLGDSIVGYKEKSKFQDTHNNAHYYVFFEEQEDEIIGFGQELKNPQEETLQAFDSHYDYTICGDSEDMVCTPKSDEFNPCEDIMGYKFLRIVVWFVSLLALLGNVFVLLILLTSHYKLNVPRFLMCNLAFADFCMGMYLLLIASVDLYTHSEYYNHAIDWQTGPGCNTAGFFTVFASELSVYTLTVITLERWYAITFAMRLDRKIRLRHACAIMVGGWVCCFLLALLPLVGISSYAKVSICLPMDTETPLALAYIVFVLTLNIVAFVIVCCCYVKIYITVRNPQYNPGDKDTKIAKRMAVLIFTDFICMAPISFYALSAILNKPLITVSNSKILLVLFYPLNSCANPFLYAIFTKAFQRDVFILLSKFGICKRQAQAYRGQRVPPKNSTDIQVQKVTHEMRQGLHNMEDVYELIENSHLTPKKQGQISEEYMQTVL
Description: U.S. Tox21 Program National Center for Advancing Translational Sciences [NCATS] NIH Chemical Genomics Center [NCGC] U.S. Environmental Protection Agency [EPA] National Institutes of Environmental Health Sciences [NIEHS] National Toxicology Program [NTP] U.S. Food and Drug Administration [FDA] Tox21 Assay Overview: TSHR is the receptor for thyrotropin (thyroid stimulating hormone or TSH), a member of the glycoprotein hormone family. TSH is released by the anterior pituitary gland and is the main regulator of thyroid gland growth and development. Upon binding circulating thyrotropin, a G-protein signal cascade activates adenylyl cyclase and […] cAMP concentration is increased. cAMP is a key second messenger involved extensively in cellular signal transduction pathways associated with the majority of G-protein coupled receptors (GPCRs). The activation of these GPCRs by neurotransmitters, lipids, nucleotides, peptides and hormones results in the activation or the inhibition of plasma membrane-bound adenylate cyclase through heterotrimeric G-proteins. A cell-based TSHR assay can be used to screen chemical compounds that modulate TSHR either in agonist or antagonist mode.
Tox21 Assay Protocol Summary: TSHR-Hek293 cells were dispensed at 800 cells/4uL/well in 1536-well white plates using a Multidrop dispenser. After the assay plates were incubated at a 37C/5% CO2 incubator for 18 hrs, 23 nL of compounds dissolved in DMSO, positive controls or DMSO only was transferred to the assay plate by a pin tool, followed by 1 ul medium containing Ro20-1724. For the antagonist mode screening, 1 uL of TSH was added on the top of the cell/compound mixtures to achieve a final agonist concentration of 1.5 ng/mL. After 30 min of incubation at room temperature, 2.5 ul/well of cAMP-d2 and 2.5 ul/well of anti-cAMP-cryptate were added respectively into the assay plates using a Flying Reagent Dispenser. The plates were incubated at room temperature for 1 hr. The fluorescence intensity in the plates was measured using an Envision plate reader. Each test compound was measured at 15 concentrations and in triplicates.
% is scaled to controls: 0 for no effect and ±100 for the full control effect.

SMILES	outcome	activity change, negative = inhibition
CC(C)(C)c1nnc(NS(=O)(=O)c2ccc(N)cc2)s1	inactive	
CN(CCOc1ccc(NS(C)(=O)=O)cc1)CCc1ccc(NS(C)(=O)=O)cc1	inactive	
C=C(C)C(=O)OCCNC(C)(C)C	inactive	
O=C(NCCN1CCOCC1)c1ccc(Cl)cc1	inactive	
CC(C)(C)c1n[nH]c(=S)n(N)c1=O	inactive	
COC(=O)C1CC(=O)C(C(=O)OC)CC1=O (stereo not given)		0.232% [at 8.39 µM]
CCCCOC(=O)c1ccccc1	inactive	
CCCCCCN	inactive	
O=C(O)c1ccc(Cl)cc1Cl	inactive	
COc1ccc(Br)c(C)c1	inactive	
CC(N)C(=O)OC(C)(C)Cc1ccc(Cl)cc1 (stereo not given)	inactive	
Cc1cc(NC(=O)C2=C(O)c3ccccc3S(=O)(=O)N2C)no1	inactive	
Oc1cn2c(n1)Nc1ccc(Cl)c(Cl)c1C2		-0.393% [at 19 µM]
CCN(C)C(=O)Oc1cccc([C@H](C)N(C)C)c1	inactive	
CC(=O)NCc1c(I)c(NC(C)=O)c(I)c(C(=O)O)c1I	inactive	
CCOC(=O)c1ccc(OC(=O)CCCCCN=C(N)N)cc1	inactive	
O=C(OCc1ccccc1)C(=O)OCc1ccccc1	inactive	
CCCCCCCCSCC	inactive	
O=S(=O)(O)CCN1CCN(CCO)CC1	inactive	
CC(=O)Nc1ccc(S(=O)(=O)Nc2ccc([N+](=O)[O-])cc2)cc1	inactive	

SMILES	outcome	activity change, negative = inhibition
Nc1ccc([N+](=O)[O-])c(N)c1	inactive	
Cc1cccc(C)c1NC(=O)c1ccccc1C(=O)O	inactive	
CCCCCCCCCCl	inactive	
COC(=O)CCc1ccc(OCC(O)CNC(C)C)cc1 (stereo not given)	inactive	
O=C1O[C@@H]2[C@@H](O)[C@H](O)O[C@@H]2[C@H]1O	inactive	
CC(C)CC(C)CC(C)CC(C)COC(=O)c1ccccc1C(=O)OCC(C)CC(C)CC(C)CC(C)C (stereo not given)	inactive	
CC(C)CCCC(C)(C)O	inactive	
C[C@@H](O)[C@H]1C(=O)N2C(C(=O)O)=C(SCCN=CN)C[C@H]12	inactive	
CC(COC(C)(C)C)OCCCO (stereo not given)	inactive	
COc1cc2c(cc1OC)[C@@H]1CC(=O)[C@@H](CC(C)C)CN1CC2	inactive	
c1ccc2c(c1)ccc1c3ccccc3ccc21	inactive	
O=C(CS(=O)Cc1ccco1)NC/C=C\COc1cc(CN2CCCCC2)ccn1 (stereo not given)	inactive	
CC(=O)c1sc(C)nc1C	inactive	
CC(=O)NCCCCCC(=O)O	inactive	
c1ccc2nccnc2c1	inactive	
NNc1nnc(NN)c2ccccc12	inactive	
O=C1CC(c2ccc(Cl)cc2)CC(=O)N1	inactive	
O=C(CCN1CCN(CCO)CC1)N1c2ccccc2Sc2ccc(C(F)(F)F)cc21	inactive	
CCOC(=O)/C=C/c1ccccc1	inactive	
CNC(=O)[C@H]1O[C@@H](n2cnc3c(NCc4cc(Cl)ccc4OCc4cc(C)no4)ncnc32)[C@H](O)[C@@H]1N	inactive	
